Results: PubChem BioAssay (NCATS)
Results filed as inconclusive are left out. Where a call stands in place of a potency, no number is given. A number with no mark means an inactive call. Activity calls are given as the source filed them. Calls follow the shape of the dose curve; as a rule, active = well fitted curve in the direction sought with a large enough effect; inconclusive = small, poorly fitted or top-dose-only effect, or another doubt; inactive = no such curve, though single readings can be large; an effect the other way counts as inactive or inconclusive.

What was measured:
[1] = qHTS for Inhibitors of Plasmodium falciparum (7G8) proliferation (AID 504316); also: nearly all actives have a fitted effect of over 65% in size; also: potency is read from the fitted curve at half-maximal effect
Outline: (§1)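 Parasite growth measured as SYBR Green DNA fluorescence (ex 485, em 535 nm) after overnight lysis following 72 h culture at 37 °C, 0.3% parasitemia, 2.5% hematocrit. Values normalized against DMSO and 0.29 uM artemisinin controls, with plate-stack correction.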

[2] = qHTS for Inhibitors of Plasmodium falciparum (CP250) proliferation (AID 504320)
Outline: as §1

[3] = qHTS for Inhibitors of Plasmodium falciparum (GB4) proliferation (AID 504315); also: nearly all actives have a fitted effect of over 50% in size
Outline: as §1

[4] = qHTS for Inhibitors of Plasmodium falciparum (HB3) proliferation (AID 504318); also: nearly all actives have a fitted effect of over 60% in size; also: potency is read from the fitted curve at half-maximal effect
Outline: as §1

| SMILES | Potency [1] | Potency [2] | Potency [3] | Potency [4] |
| --- | --- | --- | --- | --- |
| O=C1CCCC2=C1[C@H]1O[C@](CCCCN3C(=O)c4ccccc4C3=O)(Cc3c1ccc1ccccc31)O2 | 1690 nM (active) | inactive | – | – |
| COc1cccc([C@@H]2Oc3ccc(Br)cc3C[C@@H]2OC(=O)Nc2cc(OC)c(OC)c(OC)c2)c1 | – | inactive | – | – |
| COC(=O)c1ccc(CN2C(=O)[C@]3(OCCC=C[C@@H]3C)c3cc(OC)ccc32)cc1 | inactive | inactive | inactive | – |
| C=C(C(C)=O)C(O)c1cccc(OC)c1 (stereo not given) | inactive | inactive | inactive | inactive |
| COc1ccc(O[C@H]2C=C[C@@H](c3ccccc3)O[C@H]2COC(=O)CCC(C)=NO[C@H](C)CN2CCCc3nc(C)c(C)cc32)cc1 | 1900 nM (active) | – | – | – |
| COC(=O)C1=C(C)N(Cc2ccccc2)C(=NCc2ccc(OC)cc2)NC1c1cccc(F)c1 (stereo not given) | – | – | – | inactive |
| COC(=O)C1=C(C(=O)OC)[C@@H]2N(C)c3ccccc3[C@@]23C[C@@H](CO)N(C(=O)NC2CCCC2)C3=N1 | – | – | – | 1900 nM (active) |
| CCCCc1nc2c(c3c1C[C@H](C)OC3)CN(S(=O)(=O)CCCC)CC2 | inactive | inactive | inactive | inactive |
| C[C@H]1[C@@H](C(=O)N2CCCC2)CC(=NOCc2ccccc2)C(=NOCc2ccccc2)C[C@H]1c1ccccc1 | 478 nM (active) | – | – | 1690 nM (active) |
| Cc1cccc(C)c1Nc1oc(-c2ccccc2)nc1-c1ccccc1 | inactive | inactive | – | inactive |
| CCCNC(=O)OC[C@H]1O[C@H](CCON=C(C)CCN2CCCCc3nc(C)c(C)cc32)C=C[C@H]1Oc1ccc(OC)cc1 | 1900 nM (active) | – | – | 2820 nM (active) |
| C=C[C@H]1CCC=C2C(=O)CCC[C@H]21 | 1900 nM (active) | – | – | – |
| O=C1OC2(CCCCC2)CC2=C1[C@H]1O[C@](c3ccsc3)(Cc3c1ccc1ccccc31)O2 | inactive | inactive | – | inactive |
| Fc1ccccc1-c1nc(-c2ccccc2)oc1NCc1ccccc1 | – | inactive | – | – |
| COC(=O)CC1OC1[C@H](C)[C@@H](OC)C(C)C (stereo not given in full) | – | inactive | – | – |
| COC1=C(C(=O)c2ccccc2)C(=O)[C@@]2(CC=C(C)C)CC(C#N)C[C@@]1(CC=C(C)C)C2=O (stereo not given in full) | – | inactive | inactive | – |
| COC(=O)c1ccc(CN2C(=O)[C@@]3(CC(C)=C[C@@H](COc4ccccc4)O3)c3ccccc32)cc1 | – | inactive | – | – |
| COC(=O)NC(c1ccccc1)c1c[nH]c2ccc(OC)cc12 (stereo not given) | inactive | inactive | inactive | inactive |
| COc1cccc([C@@H]2[C@H](C)C[C@H]3CC(=O)N4[C@H](CC(=O)N32)C[C@@H](C)[C@@H]4c2cccc(OC)c2)c1 | – | inactive | – | – |
| COc1cccc(CO[C@H]2C=C[C@@H](c3ccccc3)O[C@H]2CBr)c1 | inactive | inactive | inactive | inactive |

| SMILES | Potency [1] | Potency [2] | Potency [3] | Potency [4] |
| --- | --- | --- | --- | --- |
| CCN1C(=NCC(C)C)NC(c2cccc(F)c2)C(C(=O)OC)=C1C (stereo not given) | – | inactive | – | – |
| COc1ccc([C@]23Cc4cc(C#N)ccc4[C@H](O2)C2=C(CC4(CCCCC4)OC2=O)O3)cc1 | – | inactive | inactive | inactive |
| CCOC(=O)CN1C(=O)[C@]2(O[C@H](COc3ccccc3)CC3=C2CCC3)c2ccccc21 | – | inactive | – | – |
| COC1=C[C@H](C(=O)NCc2ccc(Br)cc2)[C@H](C)[C@@H](c2ccccc2)CC1=O | inactive | inactive | inactive | inactive |
| C=CC1=C2C=C(C3CC3)N(CCN3CCOCC3)C=C2C(=O)C(C)(OC(=O)c2ccco2)C1=O (stereo not given) | inactive | inactive | inactive | inactive |
| CCC=CC[C@@]1(C(=O)OC)C=C[C@@H](C)[C@H](c2ccccc2Br)N1C(=O)C(F)(F)F | – | inactive | – | – |
| CCCNC(=O)N1C2=NC(C(=O)OC)=C(C(=O)OC)[C@@H]3N(C)c4ccc(OC)cc4[C@]23C[C@H]1C(=O)OC | 1690 nM (active) | – | – | 2940 nM (active) |
| C=CCOC(=O)C1=C(C)N(CC)C(=O)NC1c1ccccc1 (stereo not given) | inactive | inactive | inactive | inactive |
| CC(=O)C1=C(C)N(Cc2ccccc2)C(=O)NC1CCc1ccccc1 (stereo not given) | – | inactive | inactive | inactive |
| CCN1C(=NCc2ccc(OC)cc2)NC(c2ccccc2)C(C(=O)OC)=C1C (stereo not given) | – | – | – | inactive |
| C=C(C[C@@]1(C(=O)OC)C=C[C@@H](C)[C@H](c2ccccc2Br)N1C(=O)C(F)(F)F)c1ccccc1 | 1900 nM (active) | – | – | – |
| CCN1C(N(C)CCc2c[nH]c3ccccc23)=NC(c2cccc(C(F)(F)F)c2)C(C(=O)OC)=C1C (stereo not given) | – | inactive | – | inactive |
| C#CCN1C(=O)[C@]2(O[C@H](C)CC3=CCCC32)c2c(Br)cccc21 (stereo not given in full) | inactive | inactive | – | inactive |
| CC(C)=CCN1C(=O)[C@]2(O[C@H](COc3ccccc3)CC3=C2CCC3)c2ccccc21 | – | – | – | 1690 nM (active) |
| Cc1cc2c(c(=O)n1Cc1ccccc1)[C@H]1O[C@](c3ccsc3)(Cc3cc(C#N)ccc31)O2 | – | inactive | – | – |
| C=CCN=C1NC(c2cccc(F)c2)C(C(=O)OC)=C(C)N1Cc1ccccc1 (stereo not given) | inactive | inactive | inactive | inactive |
| CCOC(=O)C1=CN(CCc2cn(Cc3ccccc3)nn2)C(=O)NC1c1ccccc1 (stereo not given) | inactive | inactive | inactive | inactive |
| C=C(C(=O)C(C)(C)O)C(O)c1ccc([N+](=O)[O-])cc1 (stereo not given) | – | inactive | inactive | – |
| C[C@H]1C=CCC(=O)N[C@@H](c2ccccc2)[C@@H](C)C=CCC(=O)N[C@@H]1c1ccccc1 | 426 nM (active) | – | – | – |
